Screens from PubChem.
USP30 inh: blocks human USP30 ubiquitin-rhodamine cleavage. Q70CQ3. hit rate 5.3% among 47,000. AID 1645860. inhibition, % at 25 µM. purified USP30, Ub-rhodamine cleavage fluorescence
USP8 block: human USP8 deubiquitinase inhibition; purified USP8, Ub-rhodamine cleavage fluorescence, 30 min; inhibition, % at 20 µM; hit rate 4.2% among 47,000; AID 1645853
USP17 block: human USP17-like deubiquitinase inhibition | hit rate 6.5% among 47,000 | purified USP17, Ub-rhodamine cleavage fluorescence, 3 h | inhibition, % at 50 µM | AID 1645855
UCHL1 inh: inhibitors of human UCHL1 deubiquitinase. purified UCHL1, Ub-rhodamine cleavage fluorescence. inhibition, % at 20 µM. hit rate 0.2% among 47,000. AID 1645859
USP10 block: blocks human USP10 ubiquitin-rhodamine cleavage. Q14694. purified USP10, Ub-rhodamine fluorescence, 60 min. inhibition, % at 20 µM. hit rate 1.1% among 47,000. AID 1645856
Target sequence (Q14694 whole entry, looked up): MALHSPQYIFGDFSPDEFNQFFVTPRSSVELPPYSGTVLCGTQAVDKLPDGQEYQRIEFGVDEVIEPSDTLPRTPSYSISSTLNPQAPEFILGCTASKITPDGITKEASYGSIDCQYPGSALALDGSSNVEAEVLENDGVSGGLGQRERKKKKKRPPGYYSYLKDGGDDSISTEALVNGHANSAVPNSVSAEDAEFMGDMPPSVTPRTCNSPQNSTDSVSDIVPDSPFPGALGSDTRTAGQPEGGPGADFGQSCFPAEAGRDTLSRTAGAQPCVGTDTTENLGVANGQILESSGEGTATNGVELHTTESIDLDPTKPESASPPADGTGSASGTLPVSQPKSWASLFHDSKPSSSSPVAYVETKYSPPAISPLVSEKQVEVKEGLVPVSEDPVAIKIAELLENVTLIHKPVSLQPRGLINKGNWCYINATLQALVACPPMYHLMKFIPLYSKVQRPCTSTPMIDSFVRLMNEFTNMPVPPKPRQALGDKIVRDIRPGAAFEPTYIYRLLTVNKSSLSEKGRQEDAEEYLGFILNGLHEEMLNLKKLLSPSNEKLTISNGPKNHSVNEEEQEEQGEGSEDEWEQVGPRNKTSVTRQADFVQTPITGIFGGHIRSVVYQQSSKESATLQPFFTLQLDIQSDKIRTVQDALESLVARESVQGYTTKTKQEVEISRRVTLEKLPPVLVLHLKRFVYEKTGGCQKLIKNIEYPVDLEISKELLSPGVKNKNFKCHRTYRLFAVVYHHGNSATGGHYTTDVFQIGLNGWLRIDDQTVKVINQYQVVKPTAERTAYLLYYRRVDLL
USP7 inh: human USP7 deubiquitinase inhibition. purified USP7, Ub-rhodamine cleavage fluorescence. inhibition, % at 20 µM. hit rate 0.3% among 47,000. AID 1645854
The depositor's hits bear a star; i = inactive; . = no result given. An excerpt weighted towards active compounds, which were near 12% of everything screened. No stated cut-off is given here; in the data, active means inhibition above about 30%; inactive means the rest.

SMILES	USP30 inh	USP8 block	USP17 block	UCHL1 inh	USP10 block	USP7 inh
O=C(/C=C/c1cnc2ccccc2c1)NCc1ccccc1	41*	3	50*	-1	3	4
O=C(Cc1ccccc1)N1CCC2(CC1)OC(C(=O)N1CCCCC1)Cn1ccnc12 (centres undefined)	-56	-243	-38	-6	-10	-6
O=C(Cc1nnc(-c2cnccn2)o1)Nc1ccc(Cl)cc1	38*	20	10	3	1	0
COc1ccc(C(CC(=O)Nc2ccc(Cl)cc2F)NC(=O)C(F)(F)F)cc1 (centres undefined)	12	1	31*	-1	6	4
Cc1ccc(S(=O)(=O)Nc2ccc3[nH]cc(Cl)c3c2)cc1	39*	42*	49*	7	9	14
COc1ccc(CNC(=O)CCc2nnc3n(Cc4ccccc4Cl)c(=O)c4ccccc4n23)cc1	40*	38*	43*	9	14	7
O=C(CN(C(=O)CCC(=O)Nc1ccccn1)c1cccc(F)c1)NCc1ccc(F)cc1	33*	9	14	0	1	-24
COc1cccc(/C=C2\C(=O)N(c3cccc(C)c3)C(=O)c3ccccc32)c1	-9	66*	43*	-8	-7	-10
O=C(C1CCC1)N1CCCn2nc(-c3cccnc3)cc2C1	4	11	11	0	1	-1
C/C(Nc1ccc2oc(=O)ccc2c1)=C1/C(=O)CC2[C@H]1C2(C)C (some centres undefined)	-141	41*	.	-8	-8	-7
Cc1ccc2[nH]c(=O)c(-c3nc4ccc(C)cn4c3NCc3ccc(F)cc3)cc2c1	2	78*	76*	13	47*	51*
O=C(Nc1ccc(-c2nc3ccccc3o2)cc1)c1ccc(S(=O)(=O)N2CCc3ccccc3C2)cc1	34*	-10	35*	-2	26	8
O=C(c1ccncc1)N1CCC2(CC1)CC1(CO2)Nc2ccccc2-n2cccc21 (centres undefined)	-79	71*	38*	0	0	-4
Cc1cc(C)c(C#N)c(SCC(=O)Nc2ccc3c(c2)OCO3)n1	19	0	20	1	-1	5
CC(C)n1nnc2cc(S(=O)(=O)N3CCCC(C(=O)NCCc4ccco4)C3)ccc21 (centres undefined)	-30	17	42*	3	-5	8
CCCOc1cccc(-c2cc(C(=O)NCc3ccc4c(c3)OCO4)c3ccccc3n2)c1	2	-17	13	4	2	9
COc1ccc(C2CCCCCN2C(=O)Cn2ccccc2=O)cc1 (centres undefined)	-8	67*	.	0	-2	-7
CCOC(=O)C1CCN(C(=O)c2ccc3c(=O)n(-c4ccccc4)c(=O)[nH]c3c2)CC1	10	0	-1	0	0	-4
Cc1ccc(CNC(=O)N2CCC(c3nc(C(=O)N4CCOCC4)c(C)o3)CC2)cc1	-1	6	3	-1	1	3
O=C(COc1ccc(Cl)cc1Cl)Nc1noc2ccccc12	-13	5	40*	0	11	.
CCOc1ccccc1NC(=O)Nc1nnc(CC(=O)N2CCOCC2)s1	-8	-3	-1	-4	0	-1
O=C(COc1nc2ccccc2nc1N1CCOCC1)NCCc1ccc(F)cc1	.	-3	-16	-4	-2	-7
COc1ccc(CCN2Cc3cc4cc(C)ccc4nc3OC2=O)cc1	-6	5	14	-2	3	1
Cc1oc2ncnc(Oc3ccc(F)cc3)c2c1C	41*	25	29	4	2	-16
COc1cccc(CNC(=O)Cn2cnc3c(c(C)c(C)n3-c3ccccc3)c2=O)c1	0	-4	-9	-1	5	-1
SMILES	USP30 inh	USP8 block	USP17 block	UCHL1 inh	USP10 block	USP7 inh
COc1cccc(N2CCN(c3ccc4nnc(CCC(=O)NCCN5CCCC5)n4n3)CC2)c1	-2	-7	-3	-2	0	-3
NCCn1nc(C2CCN(C(=O)Cc3cccc(F)c3)C2)c2cccnc21 (centres undefined)	26	-5	37*	-1	-3	3
Cc1ccc(NC(=O)C2Nc3ccccc3S(=O)(=O)N2)cc1C (centres undefined)	.	0	66*	0	0	4
Cc1ccc(NS(=O)(=O)c2ccc3c(c2)NC(=O)CC(C)S3)c(Br)c1 (centres undefined)	25	22	16	2	8	5
CCOc1ccccc1C(=O)Nc1c(C)nc2cc(C)ccn2c1=O	23	5	10	1	1	3
CC(=O)c1ccc(NC(=O)C(C)OC(=O)Cn2c(C)nc3ccccc32)cc1 (centres undefined)	-16	-8	-9	-3	-3	1
O=C(CCc1nnc2n(Cc3ccccc3Cl)c(=O)c3ccccc3n12)NCc1ccccc1	-3	47*	18	0	15	7
O=C1NC2(CCN(S(=O)(=O)c3ccc(F)c(F)c3)CC2)Nc2ccccc21	-13	-1	-8	-5	1	0
CC(=O)NCCc1ccc(O)cc1	4	0	1	-2	2	1
Cc1ccc(-c2nnc(N3CCC(C(=O)NCc4ccccn4)CC3)o2)cc1	-30	-18	.	2	-4	-2
O=C(NC1CCCC1)c1ccc(Cn2c(=O)c3ccccc3n(Cc3ccc(F)cc3)c2=O)cc1	3	11	8	3	22	8
Cc1nc(-c2ccccc2)sc1C(=O)NCc1ccc2c(c1)OCO2	21	-2	0	7	9	2
Cc1oc(-c2ccc(Cl)cc2)nc1Cn1c(=O)n(C(C)C)c(=O)c2ccccc21	5	-13	0	-6	0	-3
Cc1cc(S(=O)(=O)N2CCC(C3(C)NC(=O)NC3=O)CC2)ccc1F (centres undefined)	9	53*	4	2	15	8
C[C@H]1CN(Cc2ccco2)C[C@@]12COCCN(S(C)(=O)=O)C2	-17	-120	-27	0	-4	0
Cc1ccc(C(=O)C2CC(=O)Nc3c2c(C)nn3-c2ccc(C)c(C)c2)s1 (centres undefined)	50*	3	70*	0	1	-3
CN(C)C=Nc1c(C#N)cnn1-c1ccc([N+](=O)[O-])cc1	74*	-10	17	3	5	0
COCCNc1nc2c(-c3cccc(C(F)(F)F)c3)nnn2c2ccccc12	32*	19	13	3	1	7
CCCn1c(=O)c2cc(C(=O)NCc3ccccc3C)nn2c2ccccc21	23	0	1	2	9	11
CC(=O)N1CCOc2cc(S(=O)(=O)NCC3CCC(C(=O)NCc4ccccn4)CC3)ccc21 (centres undefined)	4	-9	-3	-4	2	-3
O=S(=O)(c1ccccc1)N1CCN(c2cc(-c3cccnc3)[nH]n2)CC1	22	-23	28	0	0	-2
